# Source: PubChem BioAssay
# A selection: hits, their analogues and other compounds. The true share with any hit is near 19%.
# KB-V1 cytotox – KB-V1 MDR subline cytotoxicity; Potency, µM (top dose mostly 46.1 µM), actives largely listed as cytotoxic; actives 3.4% (n = 400,000); KB-V1 MDR cells viability, CellTiter-Glo, 72 h; AID 1347076; further: nearly all actives have a fitted effect of over 60% in size
#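 Cells of the MDR subline KB-V1 are plated, dosed with compound at multiple concentrations, and incubated 72 h at 37 degrees C; CellTiter-Glo is then added and luminescence read after 10 min.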
# HT1080 IDH1KD tx – toxicity to HT-1080 IDH1 knockdown cells (counter line) | HT-1080 IDH1 knockdown viability, ATP luminescence, 48 h | actives 2% (n = 360,000) | AID 686971 | Potency, µM (highest dose often 46.1 µM), inactives show at the highest dose activity, negative = toxicity, actives largely listed as cytotoxic;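 further: 0% = DMSO wells and -100% = cell-free medium wells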
#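 Viability of IDH1-knockdown HT-1080 fibrosarcoma cells was assessed by CellTiter-Glo after 48 h at 37 °C with titrated compound; concentration-effect curves were classified by fit quality and response size.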
# HT1080-NT tox – kills 2HG-producing HT-1080-NT fibrosarcoma cells; HT-1080-NT fibrosarcoma viability, CellTiter-Glo ATP luminescence, 48 h; Potency, µM (top dose mostly 46.1 µM), without a hit: at the highest dose activity, negative = less viability, most hits filed as cytotoxic; actives 1.6% (n = 360,000); AID 686970;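 further: NT is the 2HG producing partner of a matched IDH1 knockdown line; 0% = DMSO-treated cells and -100% = media-only wells without cells; nearly all actives have a fitted effect of over 55% in size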
#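 750 cells/well, RPMI + 5% FBS; 2 h settle, compound pin-transfer, 48 h at 37 degrees C. CellTiter-Glo 10 min RT, luminescence. Normalized to DMSO and media-only wells.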
# KB-3-1 cytotox – kills parental KB-3-1 adenocarcinoma cells. actives 1.4% (n = 400,000). Potency, µM (series often up to 46.1 µM), hits mostly cytotoxic. KB-3-1 viability, CellTiter-Glo ATP luminescence, 72 h; further: nearly all actives have a fitted effect of over 60% in size
#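 Luminescent ATP read-out (CellTiter-Glo) measures survival of drug-naive KB-3-1 cells after 72 h compound exposure at 37 °C. Titration series was screened from lowest to highest concentration, with DMSO vehicle plates as background controls.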
# DT40 TDP1 CPT – DT40-hTDP1 cell growth loss with CPT | Potency, µM (doses to about 46.2 µM), inactives show top-dose activity change, negative = growth inhibition, most hits filed as inhibitors | chicken DT40 Tdp1-/-;hTDP1 cells + 20 nM CPT, ATP luminescence, 48 h | actives 12% (n = 420,000); further: nearly all actives have a fitted effect of over 55% in size
#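 Chicken DT40 Tdp1-/- cells stably complemented with human TDP1 were seeded at 400 cells/well in medium containing 20 nM camptothecin, exposed to pin-transferred compounds, and grown at 37 °C for at least 48 hr. Viability was read as ATP luminescence.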
# DT40 TDP1 no CPT – qHTS for Inhibitors of human tyrosyl-DNA phosphodiesterase 1 (TDP1): qHTS in cells in absence of CPT; DT40 Tdp1-/- hTDP1 cells, no CPT, ATP luminescence, 48 h; Potency, µM (highest dose often 46.2 µM), without a hit: at the top dose activity change, negative = growth inhibition, hits mostly inhibitors; actives 15% (n = 420,000); further: nearly all actives have a fitted effect of over 55% in size
#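 A cellular qHTS used chicken DT40 cells lacking endogenous Tdp1 but carrying stably transfected human TDP1. Compounds were applied without camptothecin, and cell growth kinetics were judged by ATP-dependent luminescence after ≥48 hr.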
# * hit, by the source's call; i = inactive; u = inconclusive; x = no result given; ! = a repeat was not active; [ ] = another dose, or the depositor's remark. The call rests on the fitted dose curve; in most records, active means well fitted curve in the direction sought with a large enough effect; inconclusive means small, poorly fitted or top-dose-only effect, or another doubt; inactive means no such curve, though single readings can be large; an effect the other way counts as inactive or inconclusive. Unless noted, on the % scale 0 is the no-effect control and ±100 the full control effect; potency means the concentration at half of the fitted maximal effect.
SMILES,KB-V1 cytotox,HT1080 IDH1KD tx,HT1080-NT tox,KB-3-1 cytotox,DT40 TDP1 CPT,DT40 TDP1 no CPT
Cc1cc(C(=O)N/N=C/c2cccnc2)c2ccccc2n1,i,u,u,u,u,u
COc1ccc(OC)c(C(=O)c2coc3ccc(O)c(CN(C)C)c23)c1,i,0%,-2%,i,-26%,u
O=C(N/C(=C/c1cccc(Br)c1)C(=O)N1CCCCC1)c1ccco1,u,1%,-4%,i,u,u
OCCCCNCc1ccc(OCc2ccc(Cl)cc2)cc1,i,u,u,i,u,u
O=C(c1ccncc1)N1CCC2(CC1)CCN(c1ccccc1)CC2,x,x,x,x,-8%,u
COc1ccccc1N1CCN(C(=O)C(=O)c2c[nH]c3ccccc23)CC1,i,-1%,-1%,i,-13%,u
COc1cc(C(C)=O)ccc1OCC(O)CN1CCN(c2cc(C)cc(C)c2)CC1 (stereo not drawn),i,-16%,-6%,i,u,16µM*
CC(CSc1nnnn1-c1ccccc1)Cn1c(N2CCCC2)nc2c1c(=O)[nH]c(=O)n2C (stereo not drawn),2.3µM*,0%,9%,i,u,u
CCOC(=O)c1c(-c2ccccc2)nc2cc(C)ccn12,15µM*,u,-23%,i,u,u
Nc1ccn(C2OC(CO)C(O)C2O)c(=O)n1 (stereo not drawn),x,x,x,x,0.016µM*!,0.012µM*!
CC(C)(Oc1ccc(Br)cc1)C(=O)N1CCc2ccccc21,21µM*,-19%,11%,i,5%,u
CN1CCOc2c1cnn(CCO)c2=O,i,10%,24%,i,-6%,-12%
CCOC(=O)c1cnc(SCC(=O)Nc2cc(C(F)(F)F)ccc2N2CCOCC2)nc1N,i,u,u,i,-25%,-11%
CCOCCC(=O)Nc1ccc2c(c1)c(=O)n(C)n2-c1ccccc1F,i,7%,17%,i,-27%,-21%
Cc1cc(/C=C2\C=Cc3ccccc32)cc(C)c1[N+](=O)[O-],i,x,x,i,u,u
O=C1CCc2cc(S(=O)(=O)Nc3ccccc3)cc3c2N1CC3,i,-13%,4%,i,8%,-4%
CCn1cc(C(=O)NCc2ccco2)c(=O)c2cc(S(=O)(=O)N3CCc4ccccc4C3)ccc21,i,u,u,23µM*,-24%,u
CC(=NNc1nc2ccccc2o1)c1cc2ccccc2cn1,u,u,u,u,0.13µM*,0.13µM*
CCOc1ccc(NC(=S)N2CCC(C(=O)c3ccc(OC)cc3)CC2)cc1,i,-3%,0%,i,16µM*,18µM*
Cc1ccc2c(c1)sc[n+]2Cc1ccccc1,i,u,u,i,13µM*,13µM*
COc1ccc(N2CCN(C(=O)COC(=O)c3oc4ccccc4c3C)CC2)cc1,i,2%,3%,u,21µM*,16µM*
Cc1c(-c2ccc(/C=N/NC(=O)C(=O)Nc3ccccc3F)o2)cccc1[N+](=O)[O-],i,5%,11%,i,2%,-18%
COCCn1c(SCC(=O)N2CCc3ccccc32)nc2c(c1=O)SC(C)C2 (stereo not drawn),i,3%,-1%,i,u,u
CCC(=O)N1CCc2cc(S(=O)(=O)CCC(=O)NCc3ccc(F)cc3)ccc21,u,x,x,i,6.5µM*,3.3µM*
CCCNC(=O)C1(C)CCN(C(=O)c2sccc2C)C1 (stereo not drawn),i,u,16%,i,1%,2%
SMILES,KB-V1 cytotox,HT1080 IDH1KD tx,HT1080-NT tox,KB-3-1 cytotox,DT40 TDP1 CPT,DT40 TDP1 no CPT
COC(=O)c1ccc(CSc2nc3c(cnn3-c3ccc(C)c(C)c3)c(=O)[nH]2)o1,i,1%,7%,i,u,26µM*
CCN(c1ccccc1)S(=O)(=O)c1ccc(C(=O)N(CCCN(C)C)c2nc3cc4c(cc3s2)OCO4)cc1,i,u,u,i,18µM*,u
CCOc1ccc(Br)cc1S(=O)(=O)Nc1cccc(S(=O)(=O)N(C)c2ccccc2)c1,4.1µM*,-27%,-9%,u,-21%,-27%
Cc1ccc(C(=O)CSc2nnc(-c3ccc4[nH]c(C)c(C)c4c3)o2)cc1C,i,3%[9.24 µM],11%,i,u,26µM*
COc1ccc(-c2cnc3c(NC(C)=O)cc(-c4cccc(NS(C)(=O)=O)c4)cn23)cc1OC,i,-16%,-12%,i,21µM*,23µM*
Cc1nc([N+](=O)[O-])c(Br)n1CC(=O)c1ccc2ccccc2c1,i,u,16µM*,i,21µM*,21µM*
Cc1ccc(NC(=O)CN2CCN(Cc3ccccc3)CC2)cc1Cl,i,-9%,-30%,i,-24%,29µM*
CCN(C(=O)CSc1nc2ccccc2nc1Cc1ccc(F)cc1)c1cccc(C)c1,i,x,x,i,u,u
Cc1cccc(N(Cc2ccccc2)C(=O)CCl)c1,u,1.3µM*,1.5µM*,i,2.3µM*,u
COc1cc(C(=O)NC2CCCCC2)ccc1OCc1ccc(Cl)cc1Cl,u,13%,0%,i,-26%,-18%
CC(C)[C@H](NC(N)=O)C(=O)Nc1cccc(S(=O)(=O)NC2=NCCCCC2)c1,i,3%,10%,i,10%,5%
COc1ccc(-c2noc(-c3ccc(NCc4ccco4)c([N+](=O)[O-])c3)n2)cc1OC,i,x,x,i,13µM*,9.2µM*
CCc1cc(-c2cnnn2Cc2ccccc2)ccc1-c1cn(CC(C)C)nn1,10µM*,u,u,u,u,10µM*
CCc1ccc(S(=O)(=O)c2c(C(=O)c3ccccc3)cnc3ccc(CC)cc23)cc1,i,x,x,i,15µM*,15µM*
CC(NC(=O)/C(C#N)=C/c1ccco1)c1ccccc1 (stereo not drawn),i,6%,17%,i,5%,-22%
Cc1cccn2c(=O)c3cc(C#N)c(=O)n(-c4nnc(SCc5ccc(F)cc5)s4)c3nc12,i,x,x,i,u,u
